SMILES strings stand for the structures. A number with no mark means an inactive call. Activity calls are given as the source filed them. Rule as the data show it: active = remaining activity below about 50%; inactive = the rest.

For the assay, the target named is Phospholipase D1 (Homo sapiens) (UniProt Q13393). The assay is described as follows: cellular phospholipase D1 activity inhibition – Calu-1 cells, single concentration (AID 602144).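 Also: tested at 200 nM.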 Particulars: cellular PLD1 activity, hits give low values.
Sequence of Phospholipase D1 (Homo sapiens) (Q13393 whole entry, looked up): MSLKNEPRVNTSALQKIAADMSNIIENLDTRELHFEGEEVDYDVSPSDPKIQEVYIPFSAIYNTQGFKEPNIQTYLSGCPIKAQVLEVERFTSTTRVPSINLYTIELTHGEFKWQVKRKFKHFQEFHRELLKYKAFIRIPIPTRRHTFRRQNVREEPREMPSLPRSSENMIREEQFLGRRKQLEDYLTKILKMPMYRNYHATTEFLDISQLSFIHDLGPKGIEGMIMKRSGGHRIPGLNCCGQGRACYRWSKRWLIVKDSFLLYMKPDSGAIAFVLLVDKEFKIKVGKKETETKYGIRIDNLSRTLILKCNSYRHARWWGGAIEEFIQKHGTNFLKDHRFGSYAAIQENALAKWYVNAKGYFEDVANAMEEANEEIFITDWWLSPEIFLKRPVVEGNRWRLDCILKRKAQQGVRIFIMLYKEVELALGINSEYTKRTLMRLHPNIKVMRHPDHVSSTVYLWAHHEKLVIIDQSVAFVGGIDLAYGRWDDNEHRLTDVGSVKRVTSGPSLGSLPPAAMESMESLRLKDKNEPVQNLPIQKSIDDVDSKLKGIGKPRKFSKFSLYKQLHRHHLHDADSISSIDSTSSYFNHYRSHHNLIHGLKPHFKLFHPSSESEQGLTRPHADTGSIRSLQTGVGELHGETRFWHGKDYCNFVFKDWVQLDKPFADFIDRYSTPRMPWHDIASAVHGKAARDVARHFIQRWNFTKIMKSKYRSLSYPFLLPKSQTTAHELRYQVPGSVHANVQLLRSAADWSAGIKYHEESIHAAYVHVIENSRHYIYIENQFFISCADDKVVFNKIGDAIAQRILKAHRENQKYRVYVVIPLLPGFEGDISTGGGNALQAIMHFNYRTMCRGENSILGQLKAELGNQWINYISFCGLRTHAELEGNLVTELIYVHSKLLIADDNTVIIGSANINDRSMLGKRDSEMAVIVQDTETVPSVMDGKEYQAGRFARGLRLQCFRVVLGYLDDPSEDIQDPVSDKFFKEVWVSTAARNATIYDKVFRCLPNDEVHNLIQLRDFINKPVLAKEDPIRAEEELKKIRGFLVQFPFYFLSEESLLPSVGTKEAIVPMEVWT
Sequence of Phospholipase D1 (Homo sapiens) (Q13393 whole entry, looked up): as above
Broadly, the remaining activity is the signal under treatment as a percentage of the control signal. `C[C@@H](CN1CCC(n2c(=O)[nH]c3ccccc32)CC1)NC(=O)c1cc2ccccc2[nH]1`: the remaining activity was 8.14% (active). As to `COc1cc(C(=O)NCCN2CCN(c3ccncc3)CC2)ccc1N`, the remaining activity is 90.7%.

In the case of `C[C@@H](CN1CCC(n2c(=O)[nH]c3cc(-c4ccc(F)c(F)c4)ccc32)CC1)NC(=O)[C@H]1C[C@@H]1c1ccccc1`, the remaining activity is 59%.

For the compound `O=C(NCCN1CCC(C(=O)NCc2ccc(Cl)cc2)CC1)c1ccc2ccccc2c1`, the remaining activity is 99.2%. As to `CC(C(=O)NCCN1CCC(n2c(=O)[nH]c3ccccc32)CC1)(c1ccccc1)c1ccccc1`, the remaining activity is 104%.

In the case of `COc1ccc(S(=O)(=O)NCCN2CCC(n3c(=O)[nH]c4ccccc43)CC2)cc1`, the remaining activity was 140%.

On to `CC(C(=O)NCCN1CCN(c2ccncc2)CC1)(c1ccccc1)c1ccccc1`, for which the remaining activity was 204%. In the case of `O=C(N[C@@H](Cc1ccccc1)CN1CCC(n2c(=O)[nH]c3ccccc32)CC1)c1ccc(F)c(F)c1`, the remaining activity is 90.2%.

In the case of `C[C@@H](CN1CC=C(n2c(=O)[nH]c3ccccc32)CC1)NC(=O)c1ccc2ccccc2c1`, the remaining activity was 0.0151% (active).

Turning to `C[C@@H](CN1CCC2(CNCc3ccccc32)C1)NC(=O)c1ccc2ccccc2c1` (stereo not given in full), the remaining activity was 95.4%. Turning to `C[C@H](CN1CCC2(CC1)CNCc1ccccc12)NC(=O)c1ccc2ccccc2c1`, the remaining activity was 126%. On to `O=C(NCCN1CCC(n2c(=O)[nH]c3ccccc32)CC1)c1ccc(Cc2ccccc2)cc1`, for which the remaining activity was 91.5%. Regarding `O=C(NCCN1CCC2(CC1)CNc1ccccc12)c1cnc2ccccc2c1`, the remaining activity was 126%. To `O=C1c2ccccc2C(=O)N1CCCNc1cccc(F)c1` belongs 166%; to `C[C@@H](CN1CCC2(CCc3ccccc32)CC1)NC(=O)c1ccc2ccccc2c1`, 91.4%; to `O=C(NCCN1CCC(n2c(=O)[nH]c3ccccc32)CC1)c1ncccn1`, 120%.

Consider `C[C@H](CN1CCC(n2c(=O)[nH]c3cc(Cl)ccc32)CC1)NC(=O)c1cc2ccccc2[nH]1`, for which the remaining activity was 0.888% (active).

`C[C@@H](CN1CCC(n2c(=O)[nH]c3ccc(F)cc32)CC1)NC(=O)c1ccc(F)c(F)c1`: the remaining activity was 13.7% (active).

As for `Nc1ccc(C(=O)NCCN2CCC(n3c(=O)[nH]c4ccccc43)CC2)c(F)c1`, the remaining activity was 68.5%. Next, `O=C(NCCN1CCC2(C=Cc3ccccc32)CC1)c1ccc2ccccc2c1`: 127%. To `Cc1cccc(NC(=O)NCCN2CCC(n3c(=O)[nH]c4ccccc43)CC2)c1` belongs 67.6%; to `C[C@H](N)CN1CCC(c2nc3ccccc3n2C)CC1` (tested in a mixture with another compound), 88.8%.

In the case of `O=C(NCCN1CCC(n2nnc3ccccc32)CC1)c1cnc2ccccc2c1`, the remaining activity is 79.2%. Next, `O=C(NCCN1CCC(n2c(=O)[nH]c3ccccc32)CC1)N1c2ccccc2Sc2ccccc21`: 89.7%; `O=C(NCCN1CCC(n2c(=O)[nH]c3ccc(F)cc32)CC1)c1ccc(C(F)(F)F)cc1`: 19.1% (active); `O=C(Cc1ccc2ccccc2c1)NCCN1CCC(n2c(=O)[nH]c3ccccc32)CC1`: 87.7%.

As for `Cn1c(C(=O)NCCN2CCN(c3ccncc3)CC2)cc2ccccc21`, the remaining activity was 188%. Regarding `COc1cccc(N2CCN(CCNC(=O)c3ccc(C)cc3)CC2)c1`, the remaining activity is 84.8%. To `O=C1c2ccccc2C(=O)N1CCN1CCC(n2c(=O)[nH]c3ccccc32)CC1` belongs 112%; to `CCNC(=S)NCCN1CCC(n2c(=O)[nH]c3ccccc32)CC1`, 144%; to `O=C(NCCN1CCC(n2c(=O)[nH]c3ccccc32)CC1)c1cccc2cccnc12`, 30.7% (active). With `O=C(C1C[C@@H]1c1ccccc1)N1CCC(n2c(=O)[nH]c3cc(Cl)ccc32)CC1` (stereo not given in full), the remaining activity was 89.8%. Consider `Cc1ccc(NC(=S)NCCN2CCC(n3c(=O)[nH]c4ccccc43)CC2)cc1`, for which the remaining activity is 152%. `Nc1cccc(Cl)c1C(=O)NCCN1CCC(n2c(=O)[nH]c3ccccc32)CC1`: the remaining activity is 89.2%. Consider `O=C(c1ccc(Cl)cc1)N(CCN1CCC(n2c(=O)[nH]c3ccccc32)CC1)C(=O)c1ccc(Cl)cc1`, for which the remaining activity was 63.9%.

For the compound `O=c1[nH]c2ccccc2n1C1CCN(CCNS(=O)(=O)c2ccc(F)cc2)CC1`, the remaining activity was 129%. To `C[C@@H](CN1CCC(n2c(=O)[nH]c3cc(-c4ccccc4)ccc32)CC1)NC(=O)[C@H]1C[C@@H]1c1ccccc1` belongs 67.4%. Next, `O=C(NCCN1CCC(n2c(=O)[nH]c3ccccc32)CC1)c1ccc2cccc3c2c1CC3`: 93.4%.

As for `Nc1ccc(C(=O)NCCN2CCC(n3c(=O)[nH]c4ccccc43)CC2)cc1OC(F)(F)F`, the remaining activity was 72.6%.

With `O=c1[nH]c2ccccc2n1C1CCN(CCNS(=O)(=O)c2ccccc2Br)CC1`, the remaining activity was 112%.

The record behind these values is PubChem BioAssay AID602144 (Vanderbilt Specialized Chemistry Center, 2011).
